# Test results: article PMC7862700, “An all-to-all approach to the identification of sequence-specific readers for epigenetic DNA modifications on cytosine”
# What was measured:
# Test in all cases: DAPPL (digital affinity profiling via proximity ligation, sequencing); 10 mM Tris-HCl pH 7.5, 50 mM NaCl, 1 mM DTT, 4% glycerol, room temperature, 30 min; GST-TFs on glutathione beads, 16-mer random dsDNA library, 0.1% formaldehyde crosslink after washing; high values mean tight binding
# FLI1 = molecular target: T1, FLI1 (Homo sapiens, UniProt Q01543 1-452); settings: protein: recombinant; tags: N-terminal GST; dsDNA, one strand shown
# T1 sequence: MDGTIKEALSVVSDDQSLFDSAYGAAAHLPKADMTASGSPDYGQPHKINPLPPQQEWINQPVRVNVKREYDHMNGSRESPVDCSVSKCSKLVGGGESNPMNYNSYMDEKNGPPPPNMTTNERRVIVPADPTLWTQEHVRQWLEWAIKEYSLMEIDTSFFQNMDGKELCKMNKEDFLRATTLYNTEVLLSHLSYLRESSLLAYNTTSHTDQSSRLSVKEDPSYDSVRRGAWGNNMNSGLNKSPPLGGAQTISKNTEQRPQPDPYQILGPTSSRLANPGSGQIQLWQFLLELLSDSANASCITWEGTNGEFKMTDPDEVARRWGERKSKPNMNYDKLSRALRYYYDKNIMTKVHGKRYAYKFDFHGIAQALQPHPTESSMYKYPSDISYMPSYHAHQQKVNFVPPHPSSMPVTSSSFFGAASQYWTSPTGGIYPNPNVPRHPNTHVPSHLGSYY
# How it was run: (§1)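 Pools were built from human transcription factors expressed in yeast as GST fusions, captured on glutathione beads and DNA-barcoded, along with a tag-only sample. Incubation with 200 nmole of a 16-mer random double-stranded DNA library lasted 30 min at room temperature in Tris/NaCl/DTT/glycerol buffer, and was followed by washing, 0.1% formaldehyde crosslinking, proximity ligation, PCR amplification and Illumina NextSeq500 sequencing. Binding signal is the quotient of each hexamer's read frequency for a factor and its frequency for the tag-only sample.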
# ELK1 = molecular target: T2, ELK1 (Homo sapiens, UniProt P19419 1-428); settings: protein: recombinant; tags: N-terminal GST; dsDNA, one strand shown
# T2 sequence: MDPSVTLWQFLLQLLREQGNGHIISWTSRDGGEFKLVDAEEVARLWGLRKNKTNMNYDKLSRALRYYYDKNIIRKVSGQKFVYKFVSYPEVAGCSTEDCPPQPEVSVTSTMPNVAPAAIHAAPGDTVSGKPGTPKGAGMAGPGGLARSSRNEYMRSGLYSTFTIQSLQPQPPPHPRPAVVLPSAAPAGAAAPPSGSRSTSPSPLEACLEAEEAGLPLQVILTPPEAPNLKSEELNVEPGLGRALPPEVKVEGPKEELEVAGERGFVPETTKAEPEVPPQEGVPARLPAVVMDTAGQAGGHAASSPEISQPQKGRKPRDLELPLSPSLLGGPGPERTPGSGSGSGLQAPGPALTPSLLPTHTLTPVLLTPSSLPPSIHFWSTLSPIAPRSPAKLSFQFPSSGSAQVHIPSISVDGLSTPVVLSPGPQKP
# How it was run: as §1
# GABPA = molecular target: T3, GABPA (Homo sapiens, UniProt Q06546 1-454); settings: protein: recombinant; tags: N-terminal GST; dsDNA, one strand shown
# T3 sequence: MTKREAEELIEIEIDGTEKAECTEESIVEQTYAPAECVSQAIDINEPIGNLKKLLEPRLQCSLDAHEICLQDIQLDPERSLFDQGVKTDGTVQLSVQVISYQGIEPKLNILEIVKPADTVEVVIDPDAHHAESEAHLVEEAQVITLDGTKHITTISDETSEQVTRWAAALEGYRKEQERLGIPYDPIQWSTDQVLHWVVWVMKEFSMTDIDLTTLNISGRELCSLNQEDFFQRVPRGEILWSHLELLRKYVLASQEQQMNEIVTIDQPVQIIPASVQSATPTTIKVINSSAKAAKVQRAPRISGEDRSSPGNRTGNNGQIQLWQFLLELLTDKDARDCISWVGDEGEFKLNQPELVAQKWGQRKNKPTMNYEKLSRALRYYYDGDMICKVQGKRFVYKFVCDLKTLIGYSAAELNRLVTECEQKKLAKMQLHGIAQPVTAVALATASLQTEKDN
# How it was run: as §1
# ERG = molecular target: T4, ERG (Homo sapiens, UniProt P11308 1-479); settings: protein: recombinant; tags: N-terminal GST; dsDNA, one strand shown
# T4 sequence: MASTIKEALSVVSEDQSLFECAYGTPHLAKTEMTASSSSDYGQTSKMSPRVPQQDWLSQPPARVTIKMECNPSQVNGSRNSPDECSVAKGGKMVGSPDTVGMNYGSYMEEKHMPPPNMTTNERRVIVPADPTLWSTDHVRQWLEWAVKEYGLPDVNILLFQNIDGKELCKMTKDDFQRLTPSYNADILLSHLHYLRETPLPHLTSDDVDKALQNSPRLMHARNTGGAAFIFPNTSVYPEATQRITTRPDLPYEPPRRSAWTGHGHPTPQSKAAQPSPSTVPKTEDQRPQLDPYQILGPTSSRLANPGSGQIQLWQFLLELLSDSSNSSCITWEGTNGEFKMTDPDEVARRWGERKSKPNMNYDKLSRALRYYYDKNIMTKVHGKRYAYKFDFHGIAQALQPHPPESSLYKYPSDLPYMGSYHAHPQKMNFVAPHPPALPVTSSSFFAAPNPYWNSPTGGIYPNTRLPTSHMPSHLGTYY
# How it was run: as §1
# ELF1 = ELF1 (Homo sapiens, UniProt P32519 1-619); settings: protein: recombinant; tags: N-terminal GST; dsDNA, one strand shown
# Chain of ELF1 (P32519 whole entry): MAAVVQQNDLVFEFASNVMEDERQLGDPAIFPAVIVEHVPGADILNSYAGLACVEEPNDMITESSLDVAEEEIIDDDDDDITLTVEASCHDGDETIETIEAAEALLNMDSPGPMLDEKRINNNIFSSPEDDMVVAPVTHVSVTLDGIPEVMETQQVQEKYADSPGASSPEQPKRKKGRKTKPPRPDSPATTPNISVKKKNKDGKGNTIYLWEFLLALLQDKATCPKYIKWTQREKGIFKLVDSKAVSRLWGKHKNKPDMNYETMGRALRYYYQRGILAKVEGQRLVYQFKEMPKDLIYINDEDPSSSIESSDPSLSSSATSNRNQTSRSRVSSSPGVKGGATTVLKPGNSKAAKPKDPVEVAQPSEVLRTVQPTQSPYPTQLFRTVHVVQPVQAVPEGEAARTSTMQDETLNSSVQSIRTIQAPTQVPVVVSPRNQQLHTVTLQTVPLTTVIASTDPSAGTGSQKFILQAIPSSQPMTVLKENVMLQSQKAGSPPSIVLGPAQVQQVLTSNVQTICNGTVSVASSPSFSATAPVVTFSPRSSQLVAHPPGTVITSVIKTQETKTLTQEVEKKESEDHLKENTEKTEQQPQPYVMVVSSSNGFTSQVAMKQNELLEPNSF
# How it was run: as §1
# EHF = molecular target: T5, EHF (Homo sapiens, UniProt Q9NZC4 1-300); settings: protein: recombinant; tags: N-terminal GST; dsDNA, one strand shown
# T5 sequence: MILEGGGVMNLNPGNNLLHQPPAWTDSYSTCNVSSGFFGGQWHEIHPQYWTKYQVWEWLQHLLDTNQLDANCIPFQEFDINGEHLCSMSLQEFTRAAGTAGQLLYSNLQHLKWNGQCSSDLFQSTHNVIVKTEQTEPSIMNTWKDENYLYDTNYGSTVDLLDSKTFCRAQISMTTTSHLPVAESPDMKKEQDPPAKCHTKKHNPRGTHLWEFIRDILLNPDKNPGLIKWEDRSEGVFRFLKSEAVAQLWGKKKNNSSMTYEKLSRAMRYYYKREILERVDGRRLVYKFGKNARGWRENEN
# How it was run: as §1
# SPI1 = SPI1 (Homo sapiens, UniProt P17947 1-270); settings: protein: recombinant; tags: N-terminal GST; dsDNA, one strand shown
# How it was run: as §1
# SPIB = SPIB (Homo sapiens, UniProt Q01892 1-262); settings: protein: recombinant; tags: N-terminal GST; dsDNA, one strand shown
# Chain of SPIB (Q01892 whole entry): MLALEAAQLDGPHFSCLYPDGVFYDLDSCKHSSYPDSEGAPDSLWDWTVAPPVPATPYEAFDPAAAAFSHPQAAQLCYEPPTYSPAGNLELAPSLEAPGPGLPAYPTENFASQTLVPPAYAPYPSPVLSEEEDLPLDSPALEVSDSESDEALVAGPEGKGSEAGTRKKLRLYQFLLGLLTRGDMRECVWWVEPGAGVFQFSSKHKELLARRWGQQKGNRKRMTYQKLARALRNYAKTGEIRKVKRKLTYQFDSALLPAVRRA
# How it was run: as §1
# ELK3 = molecular target: T6, ELK3 (Homo sapiens, UniProt P41970 1-407); settings: protein: recombinant; tags: N-terminal GST; dsDNA, one strand shown
# T6 sequence: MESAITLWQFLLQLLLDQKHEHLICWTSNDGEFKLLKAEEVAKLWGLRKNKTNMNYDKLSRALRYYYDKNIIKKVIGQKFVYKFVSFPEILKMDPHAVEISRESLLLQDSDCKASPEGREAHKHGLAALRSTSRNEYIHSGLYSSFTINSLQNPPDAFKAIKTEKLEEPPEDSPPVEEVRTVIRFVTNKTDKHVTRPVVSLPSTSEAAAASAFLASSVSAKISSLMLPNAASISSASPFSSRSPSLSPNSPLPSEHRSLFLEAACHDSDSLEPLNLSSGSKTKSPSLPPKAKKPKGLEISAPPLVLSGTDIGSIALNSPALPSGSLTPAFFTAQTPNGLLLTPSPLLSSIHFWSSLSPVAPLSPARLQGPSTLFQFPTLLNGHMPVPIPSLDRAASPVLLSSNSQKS
# How it was run: as §1
# FEV = molecular target: T7, FEV (Homo sapiens, UniProt Q99581 1-238); settings: protein: recombinant; tags: N-terminal GST; dsDNA, one strand shown
# T7 sequence: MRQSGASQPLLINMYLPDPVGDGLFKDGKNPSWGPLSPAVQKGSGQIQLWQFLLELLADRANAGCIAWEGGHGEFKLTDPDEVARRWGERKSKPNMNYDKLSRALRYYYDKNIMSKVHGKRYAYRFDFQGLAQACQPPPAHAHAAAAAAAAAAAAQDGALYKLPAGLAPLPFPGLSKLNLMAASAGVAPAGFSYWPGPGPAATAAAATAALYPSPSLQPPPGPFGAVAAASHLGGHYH
# How it was run: as §1
# ETV5 = ETV5 (Homo sapiens, UniProt P41161 1-510); settings: protein: recombinant; tags: N-terminal GST; dsDNA, one strand shown
# Chain of ETV5 (P41161 whole entry): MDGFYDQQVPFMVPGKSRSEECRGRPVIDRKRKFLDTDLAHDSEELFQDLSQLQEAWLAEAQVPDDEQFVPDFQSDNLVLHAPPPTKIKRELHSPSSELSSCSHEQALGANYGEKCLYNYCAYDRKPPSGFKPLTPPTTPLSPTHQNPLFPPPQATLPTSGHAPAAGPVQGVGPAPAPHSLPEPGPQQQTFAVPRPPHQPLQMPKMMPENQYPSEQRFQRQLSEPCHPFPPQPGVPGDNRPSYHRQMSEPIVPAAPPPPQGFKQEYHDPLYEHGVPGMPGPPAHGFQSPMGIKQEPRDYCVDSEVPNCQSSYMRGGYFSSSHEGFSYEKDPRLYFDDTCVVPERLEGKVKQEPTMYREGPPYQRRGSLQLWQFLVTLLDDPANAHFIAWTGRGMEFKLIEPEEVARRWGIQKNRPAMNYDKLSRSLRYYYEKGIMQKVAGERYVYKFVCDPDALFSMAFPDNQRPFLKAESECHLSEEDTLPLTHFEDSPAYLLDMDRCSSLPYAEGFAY
# How it was run: as §1
# HSF1 = HSF1 (Homo sapiens, UniProt Q00613 1-529); settings: protein: recombinant; tags: N-terminal GST; chain copies: 3; dsDNA, one strand shown
# Chain of HSF1 (Q00613 whole entry): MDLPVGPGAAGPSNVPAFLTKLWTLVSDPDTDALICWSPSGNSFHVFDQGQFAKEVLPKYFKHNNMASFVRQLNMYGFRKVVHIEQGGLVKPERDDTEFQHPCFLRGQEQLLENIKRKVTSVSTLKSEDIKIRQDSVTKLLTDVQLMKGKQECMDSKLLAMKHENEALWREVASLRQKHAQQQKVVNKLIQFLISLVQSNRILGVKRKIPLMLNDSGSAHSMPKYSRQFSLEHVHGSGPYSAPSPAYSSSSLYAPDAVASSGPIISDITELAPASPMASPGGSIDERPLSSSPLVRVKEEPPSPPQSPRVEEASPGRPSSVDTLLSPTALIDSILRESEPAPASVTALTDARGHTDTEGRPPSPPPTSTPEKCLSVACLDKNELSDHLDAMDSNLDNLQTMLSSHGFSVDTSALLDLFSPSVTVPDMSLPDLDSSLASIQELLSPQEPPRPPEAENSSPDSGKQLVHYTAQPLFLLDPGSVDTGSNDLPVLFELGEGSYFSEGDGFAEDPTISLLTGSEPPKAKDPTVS
# How it was run: as §1
# SPIC = molecular target: T8, SPIC (Homo sapiens, UniProt Q8N5J4 1-248); settings: protein: recombinant; tags: N-terminal GST; dsDNA, one strand shown
# T8 sequence: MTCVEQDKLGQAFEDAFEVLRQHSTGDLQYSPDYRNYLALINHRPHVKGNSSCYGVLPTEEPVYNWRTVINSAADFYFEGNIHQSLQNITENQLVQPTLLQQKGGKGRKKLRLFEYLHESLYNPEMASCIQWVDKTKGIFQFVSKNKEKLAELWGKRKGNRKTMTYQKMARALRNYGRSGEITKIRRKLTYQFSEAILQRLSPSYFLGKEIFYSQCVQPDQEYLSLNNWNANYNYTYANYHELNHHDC
# How it was run: as §1
# ELF4 = ELF4 (Homo sapiens, UniProt Q99607 1-663); settings: protein: recombinant; tags: N-terminal GST; dsDNA, one strand shown
# Chain of ELF4 (Q99607 whole entry): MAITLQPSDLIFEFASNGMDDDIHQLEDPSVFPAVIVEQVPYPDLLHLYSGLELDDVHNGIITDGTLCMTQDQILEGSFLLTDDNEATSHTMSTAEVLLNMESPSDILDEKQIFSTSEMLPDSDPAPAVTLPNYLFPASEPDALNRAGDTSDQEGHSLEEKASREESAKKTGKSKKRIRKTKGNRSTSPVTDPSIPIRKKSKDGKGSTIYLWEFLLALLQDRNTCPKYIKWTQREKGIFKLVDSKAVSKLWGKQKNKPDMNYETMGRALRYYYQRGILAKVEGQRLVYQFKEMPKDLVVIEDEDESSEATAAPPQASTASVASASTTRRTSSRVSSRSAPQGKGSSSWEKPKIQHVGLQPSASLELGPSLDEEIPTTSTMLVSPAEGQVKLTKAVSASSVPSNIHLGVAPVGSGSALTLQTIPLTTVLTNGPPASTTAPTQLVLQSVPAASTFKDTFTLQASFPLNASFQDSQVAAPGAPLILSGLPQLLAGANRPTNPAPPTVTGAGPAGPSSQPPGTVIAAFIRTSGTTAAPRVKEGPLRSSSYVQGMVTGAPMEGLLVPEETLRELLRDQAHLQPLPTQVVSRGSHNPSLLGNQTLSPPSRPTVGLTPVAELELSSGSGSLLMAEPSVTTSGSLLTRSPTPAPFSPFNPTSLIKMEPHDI
# How it was run: as §1
# ELK4 = molecular target: T9, ELK4 (Homo sapiens, UniProt P28324-2 1-405); settings: protein: recombinant; tags: N-terminal GST; dsDNA, one strand shown
# T9 sequence: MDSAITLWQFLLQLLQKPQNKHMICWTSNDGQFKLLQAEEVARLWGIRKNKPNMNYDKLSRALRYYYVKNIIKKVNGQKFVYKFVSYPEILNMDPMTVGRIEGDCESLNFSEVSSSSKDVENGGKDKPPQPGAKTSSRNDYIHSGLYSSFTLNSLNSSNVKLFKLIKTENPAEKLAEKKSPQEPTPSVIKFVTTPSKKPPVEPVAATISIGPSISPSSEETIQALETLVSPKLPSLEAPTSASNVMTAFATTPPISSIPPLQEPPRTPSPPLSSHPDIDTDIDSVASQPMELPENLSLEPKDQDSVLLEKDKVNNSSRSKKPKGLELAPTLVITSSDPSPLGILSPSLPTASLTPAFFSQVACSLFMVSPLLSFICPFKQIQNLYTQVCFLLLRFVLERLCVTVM
# How it was run: as §1
# ETV2 = molecular target: T10, ETV2 (Homo sapiens, UniProt O00321 1-342); settings: protein: recombinant; tags: N-terminal GST; dsDNA, one strand shown
# T10 sequence: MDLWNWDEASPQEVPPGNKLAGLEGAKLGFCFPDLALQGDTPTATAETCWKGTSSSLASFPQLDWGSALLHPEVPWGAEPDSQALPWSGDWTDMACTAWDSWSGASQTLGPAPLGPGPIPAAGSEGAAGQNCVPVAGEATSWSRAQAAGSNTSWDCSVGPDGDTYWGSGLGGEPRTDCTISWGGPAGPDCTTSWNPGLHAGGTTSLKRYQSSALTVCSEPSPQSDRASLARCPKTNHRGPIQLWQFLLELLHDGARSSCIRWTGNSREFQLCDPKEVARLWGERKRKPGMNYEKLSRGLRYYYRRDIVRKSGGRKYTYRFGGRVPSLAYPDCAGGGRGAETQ
# How it was run: as §1
# ELF3 = molecular target: T11, ELF3 (Homo sapiens, UniProt P78545 1-371); settings: protein: recombinant; tags: N-terminal GST; dsDNA, one strand shown
# T11 sequence: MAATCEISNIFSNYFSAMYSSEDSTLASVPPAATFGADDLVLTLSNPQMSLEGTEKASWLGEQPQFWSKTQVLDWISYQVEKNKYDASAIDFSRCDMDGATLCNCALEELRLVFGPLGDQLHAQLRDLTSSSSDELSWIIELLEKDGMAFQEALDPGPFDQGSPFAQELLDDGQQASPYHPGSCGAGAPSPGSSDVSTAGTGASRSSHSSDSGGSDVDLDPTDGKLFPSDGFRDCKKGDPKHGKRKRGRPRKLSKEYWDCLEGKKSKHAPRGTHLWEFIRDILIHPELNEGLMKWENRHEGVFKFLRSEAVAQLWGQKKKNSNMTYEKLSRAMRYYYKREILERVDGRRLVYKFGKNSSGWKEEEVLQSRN
# How it was run: as §1
# CRX = CRX (Homo sapiens, UniProt O43186 1-299); settings: protein: recombinant; tags: N-terminal GST; dsDNA, one strand shown
# Chain of CRX (O43186 whole entry): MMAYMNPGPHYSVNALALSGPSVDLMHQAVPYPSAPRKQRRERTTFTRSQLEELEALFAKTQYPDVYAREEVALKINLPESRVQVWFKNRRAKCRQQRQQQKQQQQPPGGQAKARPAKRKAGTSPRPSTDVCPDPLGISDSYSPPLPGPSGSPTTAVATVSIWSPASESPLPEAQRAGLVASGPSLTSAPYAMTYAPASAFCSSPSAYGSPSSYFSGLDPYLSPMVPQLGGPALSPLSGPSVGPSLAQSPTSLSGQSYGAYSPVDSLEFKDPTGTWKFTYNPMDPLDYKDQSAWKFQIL
# How it was run: as §1
# ETV1 = ETV1 (Homo sapiens, UniProt P50549 1-477); settings: protein: recombinant; tags: N-terminal GST; dsDNA, one strand shown
# Chain of ETV1 (P50549 whole entry): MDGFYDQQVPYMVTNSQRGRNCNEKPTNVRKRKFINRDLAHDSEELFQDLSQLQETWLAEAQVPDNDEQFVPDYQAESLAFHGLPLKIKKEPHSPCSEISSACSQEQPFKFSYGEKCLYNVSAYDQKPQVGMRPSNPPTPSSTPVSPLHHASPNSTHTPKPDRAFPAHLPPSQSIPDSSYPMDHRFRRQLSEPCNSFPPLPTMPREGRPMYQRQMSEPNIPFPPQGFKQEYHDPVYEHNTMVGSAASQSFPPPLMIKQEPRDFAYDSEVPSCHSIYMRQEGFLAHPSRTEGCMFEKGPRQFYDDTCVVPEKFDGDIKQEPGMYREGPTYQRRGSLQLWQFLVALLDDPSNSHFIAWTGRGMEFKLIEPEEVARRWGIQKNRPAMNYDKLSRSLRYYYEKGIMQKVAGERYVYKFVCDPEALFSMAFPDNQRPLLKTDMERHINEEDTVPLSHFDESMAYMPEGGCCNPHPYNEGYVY
# How it was run: as §1
sequence,measurement,setting,value
TGATGG,binding signal,FLI1,"1.24 fold enrichment (6-mer frequency, TF over GST control)"
same,binding signal,ELK1,"1.27 fold enrichment (6-mer frequency, TF over GST control)"
same,binding signal,GABPA,"1.29 fold enrichment (6-mer frequency, TF over GST control)"
same,binding signal,ERG,"1.24 fold enrichment (6-mer frequency, TF over GST control)"
same,binding signal,ELF1,"1.24 fold enrichment (6-mer frequency, TF over GST control)"
same,binding signal,EHF,"1.31 fold enrichment (6-mer frequency, TF over GST control)"
same,binding signal,SPI1,"1.28 fold enrichment (6-mer frequency, TF over GST control)"
same,binding signal,SPIB,"1.39 fold enrichment (6-mer frequency, TF over GST control)"
same,binding signal,ELK3,"1.16 fold enrichment (6-mer frequency, TF over GST control)"
same,binding signal,FEV,"1.16 fold enrichment (6-mer frequency, TF over GST control)"
same,binding signal,ETV5,"1.34 fold enrichment (6-mer frequency, TF over GST control)"
same,binding signal,HSF1,"1.26 fold enrichment (6-mer frequency, TF over GST control)"
same,binding signal,SPIC,"1.51 fold enrichment (6-mer frequency, TF over GST control)"
same,binding signal,ELF4,"1.29 fold enrichment (6-mer frequency, TF over GST control)"
same,binding signal,ELK4,"1.33 fold enrichment (6-mer frequency, TF over GST control)"
same,binding signal,ETV2,"1.29 fold enrichment (6-mer frequency, TF over GST control)"
same,binding signal,ELF3,"1.32 fold enrichment (6-mer frequency, TF over GST control)"
same,binding signal,CRX,"1.1 fold enrichment (6-mer frequency, TF over GST control)"
same,binding signal,ETV1,"1.32 fold enrichment (6-mer frequency, TF over GST control)"
